Experimental data from PubChem BioAssay AID1220 (Sanford-Burnham Center for Chemical Genomics, 2008).
Among all 190,000 compounds or so, about 1,300 (0.68%) were called active. The list comes from a sample in which actives are over-represented; it also holds similar structures and randomly drawn compounds. Unmarked numbers belong to inactive results. Rule as the data show it: active = inhibition above about 50%; inactive = the rest.

What follows are molecules tested against Mannose-6-phosphate isomerase (Homo sapiens) (UniProt P34949) (assay: MPI inhibition at elevated mannose 6-phosphate – biochemical, fluorescence intensity, high mannose 6-phosphate, primary screen (AID 1220)). Details: recombinant PMI enzyme, coupled fluorescence intensity; at 20 µM; active compounds read high.
Sequence of Mannose-6-phosphate isomerase (Homo sapiens) (P34949 whole entry, looked up): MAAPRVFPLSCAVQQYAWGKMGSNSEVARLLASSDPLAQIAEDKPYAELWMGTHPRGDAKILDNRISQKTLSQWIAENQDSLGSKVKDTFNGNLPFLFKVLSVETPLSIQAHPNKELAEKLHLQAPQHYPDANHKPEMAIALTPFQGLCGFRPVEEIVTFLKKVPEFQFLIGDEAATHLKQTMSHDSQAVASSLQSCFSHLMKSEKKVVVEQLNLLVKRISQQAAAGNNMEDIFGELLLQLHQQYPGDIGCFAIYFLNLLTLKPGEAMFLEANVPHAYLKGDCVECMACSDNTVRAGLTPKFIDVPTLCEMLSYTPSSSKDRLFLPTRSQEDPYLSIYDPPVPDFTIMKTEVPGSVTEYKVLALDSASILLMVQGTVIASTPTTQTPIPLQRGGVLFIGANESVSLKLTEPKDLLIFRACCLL

| SMILES | inhibition |
| --- | --- |
| Cc1cccc(NC(=O)NCC(F)(F)F)n1 | -6.3% |
| Cc1ccc(O)c(CNc2cccc3cccnc23)c1 | 63.8% (active) |
| CC(C)Cn1c(N2CCN(CC(=O)Nc3ccc(Cl)cc3)CC2)nc2ccccc21 | 13.8% |
| CN=C(Nc1cccc(OC)c1)SC1CC(=O)N(c2ccc(C(=O)O)cc2)C1=O (stereo not drawn) | 8.7% |
| COc1ccc(C(=O)N/C(=C/c2cccs2)c2nc3ccccc3[nH]2)cc1OC | 3.9% |
| O=C(CCc1ccccc1)Nc1ccc(N2CCCCC2)cc1 | 3.5% |
| Cc1c(C(=O)OCC(=O)Nc2ccc3c(c2)OCO3)cccc1[N+](=O)[O-] | 16.9% |
| COc1cccc(C(c2sc3nc(C)nn3c2O)N2CCc3ccccc3C2)c1 (stereo not drawn) | 42.6% |
| CCC(=O)NC(c1ccccc1OC)c1ccc2cccnc2c1O (stereo not drawn) | 50.2% (active) |
| COCCCNC(=O)c1c(N)n(-c2ccc(S(N)(=O)=O)cc2)c2nc3ccccc3nc12 | 38.7% |
| Cc1nc([N+](=O)[O-])c(C(=O)OCc2ccccc2Br)n1C | -9.7% |
| Cc1cc(C)c(S(=O)(=O)Nc2ccc(O)c(Sc3ncn[nH]3)c2)c(C)c1 | 13.7% |
| [O-][n+]1ccc(C2CC2)cc1 | 7.7% |
| CN(CCC#N)C(=O)COc1ccc(Br)cc1Cl | -5.3% |
| O=C(c1nc2ncccn2n1)N1CCN(c2ccc(F)cc2)CC1 | 15% |
| Nc1ccc(N2CCOCC2)c2nonc12 | 57% (active) |
| COc1ccc(/C=N/Nc2nc(N3CCCC3)nc(N3CCCC3)n2)c(OC)c1OC | 4% |
| O=S(=O)(Cc1ccccc1Cl)N1CCCCC1 | -3.8% |
| O=C(N/N=C\c1ccc(-c2ccccc2[N+](=O)[O-])o1)C1COc2ccccc2O1 (stereo not drawn) | 55.3% (active) |
| COc1ccc(N2CCn3c2nc2c3c(=O)n(CCCc3ccccc3)c(=O)n2C)cc1 | -5.3% |
| CCOC(=O)c1ccc(NC(=O)CSc2nnc(CNc3ccc(C)cc3)n2C)cc1 | 11.2% |
| Cn1c2ccccc2c2ncn(CCC3=CCCCC3)c(=O)c21 | 9.7% |
| CCn1c2ccccc2c2nc3ccccc3nc21 | 8.1% |
| CSc1sc(C)cc1C1C(C#N)=C(N)N(c2cccnc2)C2=C1C(=O)CCC2 (stereo not drawn) | 13.3% |
| CCOc1ccc(/C=C/[N+](=O)[O-])c2ccccc12 | 55.6% (active) |
| CCCC(=O)N1c2ccccc2C(=C2SC(C(=O)OC)=C(C(=O)OC)S2)C(=S)C1(C)C | 32.9% |

| SMILES | inhibition |
| --- | --- |
| O=C(NCC1CCCO1)C(=O)NCC(c1ccco1)N1CCN(c2ccccc2)CC1 (stereo not drawn) | -4.7% |
| Cc1cccc(-n2nc3c(c2NC(=O)c2ccc(Br)o2)CSC3)c1 | -0.5% |
| Oc1c(Br)cc(Br)cc1C=Nc1ccc2c(c1)OCCO2 | 59.7% (active) |
| Cc1cc(C)c(S(=O)(=O)/N=C2\C=CC(=O)C(Cl)=C2)c(C)c1 | -6.5% |
| Cc1ccc(NC(=S)Nc2ccc3cn[nH]c3c2)cc1 | 57.8% (active) |
| CCOC(=O)Cn1c(=O)oc2cc(S(=O)(=O)Nc3ccc(F)cc3)ccc21 | -4.3% |
| COc1cc(/C=N/NC(=O)CN2CCOCC2)ccc1OCc1ccccc1 | -5.3% |
| O=C(Nc1cccc(NC(=O)C2CCCO2)c1)c1ccco1 (stereo not drawn) | 13.7% |
| O=C(NCc1cccnc1)c1ccc(COc2cccc3ccccc23)o1 | 53.2% (active) |
| CCn1c(CNc2ccc(F)cc2)nnc1SCC(=O)N1CCCc2ccccc21 | 27.9% |
| COc1ccc(CC(=O)Nc2ccc(-c3cn4ccc(C)cc4n3)cc2)cc1 | -1.3% |
| Cc1ccccc1NC(=S)N1CCOCC1 | -2.1% |
| CCC(CC)N=C1NS(=O)(=O)c2cc([N+](=O)[O-])ccc21 | -4.3% |
| Cc1noc(C)c1S(=O)(=O)N1CCCC(C(=O)Nc2ccc(Cl)cn2)C1 (stereo not drawn) | -3% |
| CC(=O)NC(c1ccccc1)c1cc([N+](=O)[O-])c2cccnc2c1O (stereo not drawn) | 58% (active) |
| CCn1c(SCC(=O)N/N=C/C=C/c2ccco2)nnc1-c1ccccc1 | -8.3% |
| CC(C)(C)NC(=O)Nc1ccc2nccnc2c1 | 35.1% |
| CCOc1ccc(N(C(=O)C2CCCO2)C2C=CS(=O)(=O)C2)cc1 (stereo not drawn) | -4.8% |
| O=S(=O)(NCCNc1ncc(C(F)(F)F)cc1Cl)C(F)(F)F | 6.3% |
| COc1ccc(/C=C2\CC/C(=C\c3ccc(OC)c(OC)c3)C2=O)cc1OC | 20.6% |
| CCCc1ccc(-c2cc(N)n[nH]2)cc1 | -0.8% |
| COc1ccc(CCNC(=O)c2ccc(SC)cc2OC)cc1 | -1.4% |
| CC1(C)Cc2c(ccc3ccccc23)/C(=C/C(=O)N2CCCCC2)N1 | -2.6% |
| CN(c1ccccc1)S(=O)(=O)c1ccc(Cl)c(C(=O)Nc2ccc(-c3nc4ccccc4[nH]3)cc2)c1 | 3.8% |
| CC(C)CC(=O)NC(=S)Nc1ccccn1 | -9.5% |
| Nc1nc(-c2ccc(-c3ccccc3)cc2)cs1 | -2.8% |

| SMILES | inhibition |
| --- | --- |
| COc1cc(NC(=S)N2CCC(C(O)(c3ccccc3)c3ccccc3)CC2)cc(OC)c1 | 52.9% (active) |
| O=C(NC1CCCCC1)C(c1cc2c(cc1[N+](=O)[O-])OCO2)N1CCCCC1 (stereo not drawn) | 46.3% |
| COc1ccc(N2CCN(c3ccc(C(N)=O)cc3[N+](=O)[O-])CC2)cc1 | 16.5% |
| CCCCn1c2nc3ccccc3nc2c2c(=O)n(C(C)CC)cnc21 (stereo not drawn) | 53.2% (active) |
| COc1ccc(OC)c(NC(=O)N[C@@H](Cc2ccccc2)C(=O)O)c1 | 8.2% |
| Cc1nc(NC(=O)CSc2nnnn2Cc2ccccc2)sc1C | 5.5% |
| C=CCn1c(SCC(=O)c2ccc(NS(=O)(=O)c3ccccc3)cc2)nnc1-c1cccs1 | -16% |
| COC(=O)C1=C(C)N(c2ccc(OC)c(OC)c2)C(=O)C1 | -12.5% |
| CCOC(=O)C1C(c2ccccc2)N(C)OC1(O)C(F)(F)F (stereo not drawn) | 6.7% |
| CN1CC=C2C(C#N)=C(N)C(C#N)(C#N)[C@H](c3ccoc3)[C@H]2C1 | 15.1% |
| COc1ccc([N+](=O)[O-])cc1N(CC(=O)NC1CCCC1)S(C)(=O)=O | -1.4% |
| CCOC(=O)C1=C2c3ccc4ccccc4c3CC(C)(C)N2C(=O)C1=O | 27.6% |
| O=[N+]([O-])c1ccc(Cl)cc1Sc1ccccn1 | 2.7% |
| NC1CCCCC1N=Cc1c(O)n(CCc2ccc(F)cc2)c(=O)[nH]c1=O (stereo not drawn) | 2.4% |
| CC(=O)Nc1cccn(Cc2c(Cl)cccc2Cl)c1=O | 8.5% |
| COc1ccccc1OCC(=O)Nn1c(=S)[nH]c2ncccc2c1=O | -3.7% |
| CCNc1ccc(C(=O)OCC)cc1NC(=O)c1cccc(S(=O)(=O)N(C)c2ccccc2)c1 | 50.1% (active) |
| Cc1cccc(N2CCN(C(=S)Nc3ccc4nc(N5CCOCC5)cc(C)c4c3)CC2C)c1 (stereo not drawn) | 51.9% (active) |
| COc1nc(Nc2cccc([N+](=O)[O-])c2)nc(OC)n1 | 11.7% |
| O=C(Nc1c(F)cc(F)cc1Br)C1CCCO1 (stereo not drawn) | 15.5% |
| Cc1ccc(NC(=S)Nc2ccc3nc(-c4ccccn4)c(-c4ccccn4)nc3c2)cc1C | 63.1% (active) |
| COC(=O)CNC(=O)c1cccc(Cl)c1 | -5% |
| COc1cc(OC)cc(C(=O)OCC(=O)Nc2ccc(N3CCCCC3)cc2)c1 | -11.3% |
| COc1ccc(C)cc1NC(=O)CN(C)S(=O)(=O)c1cccs1 | 1.9% |
| Fc1cccc(Cl)c1/C=N/Nc1c(Cl)cncc1Cl | 8.5% |
| CCOC(=O)C1=C(O)C(=O)N(c2ccc(S(N)(=O)=O)cc2)C1c1ccc(OC)cc1 (stereo not drawn) | 4.3% |

| SMILES | inhibition |
| --- | --- |
| O=C1CC(=O)C(n2cncn2)C(c2ccc(Cl)cc2Cl)C1 (stereo not drawn) | 14.4% |
| Nc1nc(SCC(=O)NCc2ccccc2)[nH]c(=O)c1NC(=O)c1ccccc1F | 9.7% |
| C=CCc1cc(/C=C/c2nc(O)c([N+](=O)[O-])c(=O)[nH]2)cc(OC)c1O | 68.9% (active) |
| O=[N+]([O-])c1cc2oc3c(c2c(C=NCc2ccccc2)c1O)CCCC3 | 50.7% (active) |
| Nc1ccccc1N1CCOCC1 | -0.3% |
| CCN(Cc1cc(=O)n2ccsc2n1)Cc1nc2ccccc2c(=O)[nH]1 | -3.9% |
| Cc1ccccc1Cc1ccc(Cl)nn1 | -8.8% |
| COc1cc(/C=C/C(=O)N2CCCc3ccccc32)cc(OC)c1OC | -12.4% |
| C/C(=N\NC(=O)c1nn(C)c(C)c1Br)c1ccc(NC(=O)c2ccccc2F)cc1 | 10.7% |
| CCCN(CCC)C(=O)CC(c1ccccc1)c1cc(Br)ccc1O (stereo not drawn) | 17.3% |
| Cc1ccc(Oc2ccc(Cl)cc2N)cc1 | -7.7% |
| CCCCn1c(NS(=O)(=O)c2ccccc2)c(S(=O)(=O)c2ccc(C)cc2)c2nc3ccccc3nc21 | 57.6% (active) |
| CN(C)c1ccc2c(=O)[nH][nH]c(=O)c2c1 | 24.5% |
| COc1cccc(CN2CCN(Cc3[nH]c4ccccc4c3C)CC2CCO)c1 (stereo not drawn) | -0.2% |
| CCOC(=O)c1cc2c(ccn2C)n1Cc1cc(C)ccc1C | 22.9% |
| CCc1cc[n+](-c2nc3ccccc3nc2C(=C=[N-])C#N)cc1 | 14.8% |
| CCC(C(=O)OCC(=O)Nc1ccc(OC)cc1OC)c1ccccc1 (stereo not drawn) | 10.5% |
| CC(C)C(=O)N(Cc1ccc(F)cc1)Cc1nc2ccccc2c(=O)[nH]1 | 4.6% |
| Nc1ccc2nc(N3CCOCC3)sc2c1 | 59.7% (active) |
| O=C(NCc1ccccc1)C1=C[C@H](c2ccc(C(F)(F)F)cc2)C[C@H](OCc2ccc(CO)cc2)O1 | 46.8% |
| O=C1CC(NCc2ccc3c(c2)OCO3)C(=O)N1CCc1ccccc1 (stereo not drawn) | 1% |
| CC(C)CCNC(=O)C(c1ccc(O)cc1)N(C(=O)C1COc2ccccc2O1)c1cccc(O)c1 (stereo not drawn) | 60.7% (active) |
| CNC[C@H](O)c1cccc(O)c1 | -2.7% |
| O=C(N/N=C/c1ccco1)C1CC1c1ccccc1 (stereo not drawn) | 0.2% |
| CC1=CC(=O)c2ccccc2C1=O | -13.3% |
